The text below walks through data of PubChem BioAssay (EPA / NIEHS).

SMILES strings stand for the structures. Results filed as inconclusive are left out. Active and inactive are the calls of the source. The calls were made as follows: active = hit-call score of the fitted dose curve at least 0.9, where 1 is the maximum; inconclusive = response in the unintended direction; inactive = score below 0.9.

What is called AC50 is the concentration giving half of the maximal activity seen.

Chain of Estrogen receptor (Homo sapiens) (P03372 whole entry, looked up): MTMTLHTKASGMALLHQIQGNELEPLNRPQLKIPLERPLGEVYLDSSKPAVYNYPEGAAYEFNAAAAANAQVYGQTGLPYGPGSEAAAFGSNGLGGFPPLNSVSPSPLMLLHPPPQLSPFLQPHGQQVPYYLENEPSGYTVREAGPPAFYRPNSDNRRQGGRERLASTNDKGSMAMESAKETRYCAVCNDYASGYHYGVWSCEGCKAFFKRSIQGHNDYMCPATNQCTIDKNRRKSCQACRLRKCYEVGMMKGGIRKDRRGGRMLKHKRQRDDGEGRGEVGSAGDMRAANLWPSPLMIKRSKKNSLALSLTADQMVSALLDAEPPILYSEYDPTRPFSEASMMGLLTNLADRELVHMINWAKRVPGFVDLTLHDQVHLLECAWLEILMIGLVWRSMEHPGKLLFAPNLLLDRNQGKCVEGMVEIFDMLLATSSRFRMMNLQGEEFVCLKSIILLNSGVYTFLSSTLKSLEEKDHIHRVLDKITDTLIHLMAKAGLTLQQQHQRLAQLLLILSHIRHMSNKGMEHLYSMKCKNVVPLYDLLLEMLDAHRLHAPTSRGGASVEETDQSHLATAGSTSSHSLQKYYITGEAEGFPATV
T1 sequence (P03372 whole entry, looked up, the tested form may be a part): as the sequence (P03372 whole entry, looked up) above
T1 sequence (Q92731 whole entry, looked up, the tested form may be a part): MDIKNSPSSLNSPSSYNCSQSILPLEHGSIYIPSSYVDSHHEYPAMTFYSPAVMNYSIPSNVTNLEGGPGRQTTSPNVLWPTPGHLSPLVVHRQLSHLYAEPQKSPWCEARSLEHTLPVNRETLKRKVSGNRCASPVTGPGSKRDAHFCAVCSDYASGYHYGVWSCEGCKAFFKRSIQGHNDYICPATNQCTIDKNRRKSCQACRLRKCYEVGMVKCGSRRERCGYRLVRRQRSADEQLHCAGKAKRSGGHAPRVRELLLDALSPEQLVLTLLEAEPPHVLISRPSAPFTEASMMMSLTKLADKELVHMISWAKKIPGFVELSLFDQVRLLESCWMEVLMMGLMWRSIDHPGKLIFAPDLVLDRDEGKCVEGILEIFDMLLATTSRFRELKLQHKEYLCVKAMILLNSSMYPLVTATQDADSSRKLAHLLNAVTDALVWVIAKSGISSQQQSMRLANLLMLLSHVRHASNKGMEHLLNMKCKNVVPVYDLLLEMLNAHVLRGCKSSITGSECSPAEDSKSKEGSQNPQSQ

One test addresses Estrogen receptor (Homo sapiens) (UniProt P03372). In words: NVS_NR_hER: NovaScreen (NVS) Nuclear Receptor Binding Assay for human Estrogen Receptor (ER) (AID 2283348). In outline:
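MCF7-derived receptor extract, radiolabelled ligand, competitive displacement. Read: scintillation counts at 18 h. DMSO = negative control/baseline. Primary 25 uM duplicate; follow-up concentration–response.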
As to `CCN=C1C=CC(=C(c2ccc(N(CC)CC)cc2)c2ccc(N(CC)CC)cc2)c2ccccc21`, the AC50 was 13.8 µM (active).

As to `CCCCCCCCn1sc(Cl)c(Cl)c1=O`, the AC50 was 0.549 µM (active).

On to `CCCCCCCCCCCCCC[P+](CCCC)(CCCC)CCCC`, for which the AC50 is 14.3 µM (active).

Consider `CCC(Cc1c(I)cc(I)c(N)c1I)C(=O)O` (centres undefined), for which the call was inactive.

On to `O=C(c1ccccc1)c1ccc(O)cc1O`, for which the concentration at half-maximal activity (AC50) is 1.42 µM (active).

Take `CCCCOC(=O)C(C)O` (centres undefined): the call was inactive.

Consider `CCN=c1cc2oc3cc(NCC)c(C)cc3c(-c3ccccc3C(=O)OCC)c-2cc1C`, for which the AC50 is 5.29 µM (active).

A further test addresses T1, Estrogen receptor (Homo sapiens) + Estrogen receptor beta (Homo sapiens) (UniProt P03372+Q92731). In words: OT_ER_ERaERb_0480: Odyssey Thera (OT) 8-hour HEK293T Protein-Complementation Assay for Estrogen Receptor-alpha/-beta Heterodimer (AID 2283352). In a few lines: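 Fluorescence intensity readout from a protein-fragment complementation reporter in HEK293T; ER-alpha/ER-beta LBD heterodimer. Dosing 8 h. Gain-of-signal fit relative to DMSO negative control; laser scanning cytometry of whole-well cell population.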
Consider `CCN=C1C=CC(=C(c2ccc(N(CC)CC)cc2)c2ccc(N(CC)CC)cc2)c2ccccc21`, for which the result was inactive.

In the case of `CCCCCCCC/C=C\CCCCCCCC(=O)OCC(O)CO` (centres undefined), the result was inactive.

Consider `CCN=c1cc2oc3cc(NCC)c(C)cc3c(-c3ccccc3C(=O)OCC)c-2cc1C`, for which the AC50 was 71.3 µM (active).

The target in the next test is Androgen Receptor/SRC-1 Co-activator, AR (gene 367) (UniProt P10275). In words: OT_AR_ARSRC1_0960: Odyssey Thera (OT) 16-hour HEK293T Protein-Complementation Assay for Androgen Receptor/SRC-1 Co-activator (AID 2283353).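 Also: actives raise the signal above DMSO so potency reflects increased AR and SRC-1 complex.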 In a few lines: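 Readout: 488 nm nuclear-to-cytoplasmic fluorescence ratio from imaging of at least 400 cells per image, 16 h post-dose. Reporter is Venus YFP complementation between AR and SRC-1 fusions, stably expressed in HEK293T; activity scored upward relative to DMSO.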
Chain of Androgen Receptor/SRC-1 Co-activator, AR (gene 367) (P10275 whole entry, looked up, the tested form may be a part): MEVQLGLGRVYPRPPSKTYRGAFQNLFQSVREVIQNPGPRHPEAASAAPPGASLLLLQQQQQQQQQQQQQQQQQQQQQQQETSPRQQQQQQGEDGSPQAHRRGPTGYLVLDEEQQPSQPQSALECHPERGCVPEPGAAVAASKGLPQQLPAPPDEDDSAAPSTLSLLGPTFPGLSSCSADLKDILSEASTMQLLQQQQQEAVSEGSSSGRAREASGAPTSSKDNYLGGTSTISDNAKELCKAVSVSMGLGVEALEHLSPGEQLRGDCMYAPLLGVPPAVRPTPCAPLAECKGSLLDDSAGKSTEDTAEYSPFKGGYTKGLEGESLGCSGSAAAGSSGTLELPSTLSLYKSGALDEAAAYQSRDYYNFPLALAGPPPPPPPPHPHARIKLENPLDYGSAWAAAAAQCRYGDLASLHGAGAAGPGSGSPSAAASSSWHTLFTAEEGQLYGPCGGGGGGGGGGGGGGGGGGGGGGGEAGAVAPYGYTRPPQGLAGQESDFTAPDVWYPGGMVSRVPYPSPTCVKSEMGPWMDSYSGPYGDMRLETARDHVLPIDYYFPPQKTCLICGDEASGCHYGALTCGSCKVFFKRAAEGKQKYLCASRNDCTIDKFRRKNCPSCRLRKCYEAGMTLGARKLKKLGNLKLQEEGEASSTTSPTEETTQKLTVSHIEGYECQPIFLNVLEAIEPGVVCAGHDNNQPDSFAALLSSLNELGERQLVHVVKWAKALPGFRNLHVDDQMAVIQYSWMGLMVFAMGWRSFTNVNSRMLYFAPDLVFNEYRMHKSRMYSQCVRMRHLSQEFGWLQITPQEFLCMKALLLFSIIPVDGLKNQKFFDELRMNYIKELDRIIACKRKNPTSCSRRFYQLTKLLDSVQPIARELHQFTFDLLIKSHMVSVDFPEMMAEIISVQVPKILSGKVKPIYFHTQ
With `C[C@]12CC[C@H]3C(=CCc4cc(O)ccc43)[C@@H]1CCC2=O`, the half-maximal activity concentration (AC50) is 1.42 µM (active).

With `CCN=C1C=CC(=C(c2ccc(N(CC)CC)cc2)c2ccc(N(CC)CC)cc2)c2ccccc21`, the AC50 was 0.451 µM (active).

With `CCCCCCCCCCCCCC[P+](CCCC)(CCCC)CCCC`, the AC50 is 3.59 µM (active).

Take `CCCCCCCC/C=C\CCCCCCCC(=O)OCC(O)CO` (centres undefined): the outcome was inactive.

As for `CCN=c1cc2oc3cc(NCC)c(C)cc3c(-c3ccccc3C(=O)OCC)c-2cc1C`, the AC50 was 0.55 µM (active).

The target is the same in another test. In words: OT_AR_ARSRC1_0480: Odyssey Thera (OT) 8-hour HEK293T Protein-Complementation Assay for Androgen Receptor/SRC-1 Co-activator (AID 2283354).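 Also: hits raise the complementation signal above DMSO so AC50 marks enhancers.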 In a few lines:
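Split-Venus PCA, stable HEK293T, AR/SRC-1 fusions; 8 h exposure. Readout: 488nm N/C fluorescence ratio, ≥400 cells/image; fitted upward vs DMSO baseline.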
Take `C[C@]12CC[C@H]3C(=CCc4cc(O)ccc43)[C@@H]1CCC2=O`: the concentration at half-maximal activity (AC50) is 0.555 µM (active).

Regarding `CCN=C1C=CC(=C(c2ccc(N(CC)CC)cc2)c2ccc(N(CC)CC)cc2)c2ccccc21`, the AC50 was 1.04 µM (active).

`CCCCCCCCCCCCCC[P+](CCCC)(CCCC)CCCC`: the AC50 was 12.3 µM (active).

Turning to `CCCCCCCC/C=C\CCCCCCCC(=O)OCC(O)CO` (centres undefined), the result was inactive.

For the compound `CCN=c1cc2oc3cc(NCC)c(C)cc3c(-c3ccccc3C(=O)OCC)c-2cc1C`, the AC50 is 12.5 µM (active).

Another test deals with T1, Estrogen receptor (Homo sapiens) + Estrogen receptor beta (Homo sapiens). In words: OT_ER_ERaERb_1440: Odyssey Thera (OT) 24-hour HEK293T Protein-Complementation Assay for Estrogen Receptor-alpha/-beta Homodimer (AID 2283356).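 Also: heteromer of ER alpha and ER beta binding domains; hits raise reporter fluorescence and both agonists and antagonists give an increase.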 In a few lines:
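Readout: mean fluorescence intensity in nucleus (agonists) or nucleus plus cytoplasm (antagonists), read by laser scanning cytometer after 24 h compound exposure of HEK293T cells carrying ERα/ERβ LBD fragment-complementation constructs; DMSO baseline.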
Regarding `CCN=C1C=CC(=C(c2ccc(N(CC)CC)cc2)c2ccc(N(CC)CC)cc2)c2ccccc21`, the result was inactive.

Regarding `CCCCCCCCCCCCCC[P+](CCCC)(CCCC)CCCC`, the result was inactive.

For the compound `CCCCCCCC/C=C\CCCCCCCC(=O)OCC(O)CO` (centres undefined), the result was inactive.

On to `CCN=c1cc2oc3cc(NCC)c(C)cc3c(-c3ccccc3C(=O)OCC)c-2cc1C`, for which the result was inactive.
